Assay results: PMC7862700, “An all-to-all approach to the identification of sequence-specific readers for epigenetic DNA modifications on cytosine”

Legend:
Experiment in all cases: DAPPL (digital affinity profiling via proximity ligation, sequencing); 10 mM Tris-HCl pH 7.5, 50 mM NaCl, 1 mM DTT, 4% glycerol, room temperature, 30 min; GST-TFs on glutathione beads, 16-mer random dsDNA library, 0.1% formaldehyde crosslink after washing; high values mean tight binding
[1] = biological target: T1, FLI1 (Homo sapiens, UniProt Q01543 1-452); conditions: protein: recombinant; tags: N-terminal GST; dsDNA, one strand shown
T1 sequence: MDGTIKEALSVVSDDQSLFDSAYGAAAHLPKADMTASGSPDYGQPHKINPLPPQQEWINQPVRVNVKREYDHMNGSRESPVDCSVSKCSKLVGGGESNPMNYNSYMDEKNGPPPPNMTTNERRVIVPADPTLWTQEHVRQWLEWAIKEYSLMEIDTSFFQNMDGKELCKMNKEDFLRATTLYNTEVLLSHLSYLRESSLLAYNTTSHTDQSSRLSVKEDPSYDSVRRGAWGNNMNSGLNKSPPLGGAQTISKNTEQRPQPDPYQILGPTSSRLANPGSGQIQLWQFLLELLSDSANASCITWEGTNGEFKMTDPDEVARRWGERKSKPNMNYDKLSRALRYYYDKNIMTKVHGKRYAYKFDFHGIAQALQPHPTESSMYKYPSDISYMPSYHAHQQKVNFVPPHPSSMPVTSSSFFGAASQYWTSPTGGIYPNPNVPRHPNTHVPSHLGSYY
In short: (§1)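 Human transcription factors were made in yeast as GST fusions, captured on glutathione beads and barcoded with DNA. With a tag-only sample included, the pool was incubated with 200 nmole of a random double-stranded 16-mer DNA library in Tris/NaCl/DTT/glycerol buffer at room temperature for 30 min, then crosslinked with 0.1% formaldehyde after washing, ligated by proximity, amplified and sequenced. For binding signal, each hexamer's read frequency for a factor is divided by its frequency for the tag-only sample.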

[2] = biological target: T2, ELK1 (Homo sapiens, UniProt P19419 1-428); conditions: protein: recombinant; tags: N-terminal GST; dsDNA, one strand shown
T2 sequence: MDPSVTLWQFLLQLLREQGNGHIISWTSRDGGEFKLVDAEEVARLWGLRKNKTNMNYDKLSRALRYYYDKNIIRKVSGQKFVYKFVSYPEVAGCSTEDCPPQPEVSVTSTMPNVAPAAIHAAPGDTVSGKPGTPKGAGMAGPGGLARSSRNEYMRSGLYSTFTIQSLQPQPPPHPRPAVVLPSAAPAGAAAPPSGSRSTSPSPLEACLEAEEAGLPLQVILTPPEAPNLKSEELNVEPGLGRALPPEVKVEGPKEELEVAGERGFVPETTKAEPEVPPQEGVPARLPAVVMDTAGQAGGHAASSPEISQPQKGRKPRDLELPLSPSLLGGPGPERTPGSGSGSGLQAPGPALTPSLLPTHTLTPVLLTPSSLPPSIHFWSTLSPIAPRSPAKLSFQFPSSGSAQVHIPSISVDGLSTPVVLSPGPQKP
In short: as §1

[3] = biological target: T3, GABPA (Homo sapiens, UniProt Q06546 1-454); conditions: protein: recombinant; tags: N-terminal GST; dsDNA, one strand shown
T3 sequence: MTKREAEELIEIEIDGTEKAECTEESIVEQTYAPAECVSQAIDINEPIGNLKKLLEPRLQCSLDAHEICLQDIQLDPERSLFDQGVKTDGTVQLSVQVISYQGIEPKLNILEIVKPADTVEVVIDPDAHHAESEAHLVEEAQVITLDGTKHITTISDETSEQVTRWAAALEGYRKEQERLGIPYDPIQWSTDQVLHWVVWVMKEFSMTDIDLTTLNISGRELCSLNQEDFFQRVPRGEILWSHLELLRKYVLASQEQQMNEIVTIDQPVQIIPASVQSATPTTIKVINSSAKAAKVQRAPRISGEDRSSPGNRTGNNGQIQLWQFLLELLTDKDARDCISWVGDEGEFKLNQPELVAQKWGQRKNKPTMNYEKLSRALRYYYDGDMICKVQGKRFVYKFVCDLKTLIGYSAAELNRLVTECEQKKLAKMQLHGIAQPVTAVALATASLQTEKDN
In short: as §1

[4] = biological target: T4, ERG (Homo sapiens, UniProt P11308 1-479); conditions: protein: recombinant; tags: N-terminal GST; dsDNA, one strand shown
T4 sequence: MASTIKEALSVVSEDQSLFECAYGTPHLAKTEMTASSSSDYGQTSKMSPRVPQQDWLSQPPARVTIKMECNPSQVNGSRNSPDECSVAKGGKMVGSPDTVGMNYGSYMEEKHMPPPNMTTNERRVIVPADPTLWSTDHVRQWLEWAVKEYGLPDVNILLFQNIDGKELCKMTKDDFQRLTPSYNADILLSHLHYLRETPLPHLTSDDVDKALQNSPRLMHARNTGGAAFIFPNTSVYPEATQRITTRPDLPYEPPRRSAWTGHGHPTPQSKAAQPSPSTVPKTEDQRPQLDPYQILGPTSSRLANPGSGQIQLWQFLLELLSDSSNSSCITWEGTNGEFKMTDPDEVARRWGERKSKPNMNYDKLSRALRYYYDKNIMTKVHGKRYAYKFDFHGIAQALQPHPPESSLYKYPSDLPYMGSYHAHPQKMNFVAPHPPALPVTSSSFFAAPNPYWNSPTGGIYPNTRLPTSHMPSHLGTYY
In short: as §1

[5] = biological target: ELF1 (Homo sapiens, UniProt P32519 1-619); conditions: protein: recombinant; tags: N-terminal GST; dsDNA, one strand shown
ELF1, sequence (P32519 whole entry): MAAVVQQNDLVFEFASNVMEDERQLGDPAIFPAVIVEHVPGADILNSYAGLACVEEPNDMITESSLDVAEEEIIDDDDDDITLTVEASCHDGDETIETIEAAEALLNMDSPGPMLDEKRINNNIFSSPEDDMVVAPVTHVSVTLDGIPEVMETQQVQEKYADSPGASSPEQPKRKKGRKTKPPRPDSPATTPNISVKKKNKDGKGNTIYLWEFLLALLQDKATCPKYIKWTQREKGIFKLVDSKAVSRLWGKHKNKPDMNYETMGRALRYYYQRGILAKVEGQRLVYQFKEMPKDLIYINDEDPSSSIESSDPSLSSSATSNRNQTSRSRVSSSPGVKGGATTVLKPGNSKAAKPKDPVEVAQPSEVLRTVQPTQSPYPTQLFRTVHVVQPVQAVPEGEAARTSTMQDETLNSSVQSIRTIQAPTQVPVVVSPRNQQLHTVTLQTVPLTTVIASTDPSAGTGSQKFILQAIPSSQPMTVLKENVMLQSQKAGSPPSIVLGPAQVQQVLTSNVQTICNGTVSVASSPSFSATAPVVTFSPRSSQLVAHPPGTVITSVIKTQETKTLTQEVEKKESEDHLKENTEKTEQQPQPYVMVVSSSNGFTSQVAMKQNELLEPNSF
In short: as §1

[6] = biological target: T5, EHF (Homo sapiens, UniProt Q9NZC4 1-300); conditions: protein: recombinant; tags: N-terminal GST; dsDNA, one strand shown
T5 sequence: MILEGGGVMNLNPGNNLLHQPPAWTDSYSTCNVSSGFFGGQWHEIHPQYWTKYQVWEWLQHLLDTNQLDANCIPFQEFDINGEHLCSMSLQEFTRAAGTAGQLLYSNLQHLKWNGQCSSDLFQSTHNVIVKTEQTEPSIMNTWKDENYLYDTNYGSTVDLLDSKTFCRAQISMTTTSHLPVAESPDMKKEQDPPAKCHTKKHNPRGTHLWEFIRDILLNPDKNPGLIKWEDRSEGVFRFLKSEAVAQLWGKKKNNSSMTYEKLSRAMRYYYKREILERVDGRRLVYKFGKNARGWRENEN
In short: as §1

[7] = biological target: SPI1 (Homo sapiens, UniProt P17947 1-270); conditions: protein: recombinant; tags: N-terminal GST; dsDNA, one strand shown
In short: as §1

[8] = biological target: SPIB (Homo sapiens, UniProt Q01892 1-262); conditions: protein: recombinant; tags: N-terminal GST; dsDNA, one strand shown
SPIB, sequence (Q01892 whole entry): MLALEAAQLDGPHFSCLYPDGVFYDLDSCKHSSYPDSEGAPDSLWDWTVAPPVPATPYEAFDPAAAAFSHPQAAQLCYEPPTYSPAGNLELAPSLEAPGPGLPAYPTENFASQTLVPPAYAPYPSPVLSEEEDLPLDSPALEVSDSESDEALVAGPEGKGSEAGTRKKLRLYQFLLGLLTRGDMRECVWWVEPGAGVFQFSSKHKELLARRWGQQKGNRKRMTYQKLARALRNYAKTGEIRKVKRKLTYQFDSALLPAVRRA
In short: as §1

[9] = biological target: T6, ELK3 (Homo sapiens, UniProt P41970 1-407); conditions: protein: recombinant; tags: N-terminal GST; dsDNA, one strand shown
T6 sequence: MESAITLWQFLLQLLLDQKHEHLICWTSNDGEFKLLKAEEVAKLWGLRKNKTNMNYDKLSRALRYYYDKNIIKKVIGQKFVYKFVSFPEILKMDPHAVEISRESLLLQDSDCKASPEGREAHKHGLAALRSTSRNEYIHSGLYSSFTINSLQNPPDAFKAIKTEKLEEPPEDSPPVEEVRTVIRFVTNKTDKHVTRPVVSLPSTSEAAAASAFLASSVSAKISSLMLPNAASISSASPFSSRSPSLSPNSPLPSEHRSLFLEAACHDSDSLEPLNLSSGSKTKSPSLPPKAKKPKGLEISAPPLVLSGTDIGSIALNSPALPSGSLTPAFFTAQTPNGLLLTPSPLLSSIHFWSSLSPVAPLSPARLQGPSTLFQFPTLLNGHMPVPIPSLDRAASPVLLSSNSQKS
In short: as §1

[10] = biological target: T7, FEV (Homo sapiens, UniProt Q99581 1-238); conditions: protein: recombinant; tags: N-terminal GST; dsDNA, one strand shown
T7 sequence: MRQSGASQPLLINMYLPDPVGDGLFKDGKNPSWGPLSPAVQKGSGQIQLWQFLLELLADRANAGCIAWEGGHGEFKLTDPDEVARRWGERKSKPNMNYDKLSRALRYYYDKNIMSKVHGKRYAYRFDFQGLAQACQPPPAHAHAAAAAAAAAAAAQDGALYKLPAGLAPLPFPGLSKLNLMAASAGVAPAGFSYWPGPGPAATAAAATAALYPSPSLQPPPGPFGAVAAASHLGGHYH
In short: as §1

[11] = biological target: ETV5 (Homo sapiens, UniProt P41161 1-510); conditions: protein: recombinant; tags: N-terminal GST; dsDNA, one strand shown
ETV5, sequence (P41161 whole entry): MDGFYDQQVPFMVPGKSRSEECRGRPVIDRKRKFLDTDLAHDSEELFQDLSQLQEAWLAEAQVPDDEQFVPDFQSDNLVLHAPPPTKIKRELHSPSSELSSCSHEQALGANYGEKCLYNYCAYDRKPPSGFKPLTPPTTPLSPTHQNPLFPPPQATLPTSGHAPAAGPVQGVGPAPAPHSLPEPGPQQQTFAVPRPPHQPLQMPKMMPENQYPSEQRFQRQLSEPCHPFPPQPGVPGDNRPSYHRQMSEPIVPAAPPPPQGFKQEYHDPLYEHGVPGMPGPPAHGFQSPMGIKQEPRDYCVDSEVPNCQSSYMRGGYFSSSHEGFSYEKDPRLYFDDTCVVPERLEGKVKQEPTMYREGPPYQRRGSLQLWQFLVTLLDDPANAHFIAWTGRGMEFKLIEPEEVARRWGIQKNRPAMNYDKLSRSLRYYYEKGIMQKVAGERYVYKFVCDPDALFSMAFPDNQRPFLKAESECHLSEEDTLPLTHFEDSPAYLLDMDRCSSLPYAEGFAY
In short: as §1

[12] = biological target: HSF1 (Homo sapiens, UniProt Q00613 1-529); conditions: protein: recombinant; tags: N-terminal GST; chain copies: 3; dsDNA, one strand shown
HSF1, sequence (Q00613 whole entry): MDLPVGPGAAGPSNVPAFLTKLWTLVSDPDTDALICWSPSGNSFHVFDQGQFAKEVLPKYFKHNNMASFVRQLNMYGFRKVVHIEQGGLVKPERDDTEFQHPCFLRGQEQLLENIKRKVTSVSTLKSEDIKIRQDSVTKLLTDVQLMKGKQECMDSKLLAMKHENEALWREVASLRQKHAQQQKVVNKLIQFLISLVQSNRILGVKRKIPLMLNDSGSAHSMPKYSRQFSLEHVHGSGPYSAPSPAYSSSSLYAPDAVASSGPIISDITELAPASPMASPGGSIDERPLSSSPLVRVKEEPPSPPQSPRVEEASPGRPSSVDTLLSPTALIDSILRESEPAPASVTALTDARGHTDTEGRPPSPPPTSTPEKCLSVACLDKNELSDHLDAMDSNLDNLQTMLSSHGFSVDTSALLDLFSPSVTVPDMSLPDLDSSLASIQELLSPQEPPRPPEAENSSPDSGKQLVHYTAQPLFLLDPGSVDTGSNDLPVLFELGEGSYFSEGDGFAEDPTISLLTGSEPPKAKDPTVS
In short: as §1

[13] = biological target: T8, SPIC (Homo sapiens, UniProt Q8N5J4 1-248); conditions: protein: recombinant; tags: N-terminal GST; dsDNA, one strand shown
T8 sequence: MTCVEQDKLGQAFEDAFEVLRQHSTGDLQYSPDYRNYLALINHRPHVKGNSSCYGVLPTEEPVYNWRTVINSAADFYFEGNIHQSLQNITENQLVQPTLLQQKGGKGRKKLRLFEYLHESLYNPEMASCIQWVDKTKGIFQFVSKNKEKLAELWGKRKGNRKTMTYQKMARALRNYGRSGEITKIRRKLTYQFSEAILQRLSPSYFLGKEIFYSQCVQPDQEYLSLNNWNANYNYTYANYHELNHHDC
In short: as §1

[14] = biological target: ELF4 (Homo sapiens, UniProt Q99607 1-663); conditions: protein: recombinant; tags: N-terminal GST; dsDNA, one strand shown
ELF4, sequence (Q99607 whole entry): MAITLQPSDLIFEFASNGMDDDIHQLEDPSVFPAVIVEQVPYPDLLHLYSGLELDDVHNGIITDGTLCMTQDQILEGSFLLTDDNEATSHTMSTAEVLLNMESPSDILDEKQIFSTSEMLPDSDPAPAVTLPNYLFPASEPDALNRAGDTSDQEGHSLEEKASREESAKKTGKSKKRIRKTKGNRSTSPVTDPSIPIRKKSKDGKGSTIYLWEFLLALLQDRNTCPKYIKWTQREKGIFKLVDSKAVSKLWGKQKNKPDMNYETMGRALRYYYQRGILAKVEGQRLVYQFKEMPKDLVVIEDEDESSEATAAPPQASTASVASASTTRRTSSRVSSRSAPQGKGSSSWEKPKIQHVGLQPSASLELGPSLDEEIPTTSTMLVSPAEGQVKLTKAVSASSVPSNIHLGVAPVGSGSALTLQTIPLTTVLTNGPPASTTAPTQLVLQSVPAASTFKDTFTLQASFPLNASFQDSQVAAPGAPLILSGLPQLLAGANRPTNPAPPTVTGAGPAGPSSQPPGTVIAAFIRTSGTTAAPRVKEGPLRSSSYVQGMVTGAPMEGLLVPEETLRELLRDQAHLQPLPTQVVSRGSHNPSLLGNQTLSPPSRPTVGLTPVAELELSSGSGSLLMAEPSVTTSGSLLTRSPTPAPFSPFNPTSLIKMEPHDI
In short: as §1

[15] = biological target: T9, ELK4 (Homo sapiens, UniProt P28324-2 1-405); conditions: protein: recombinant; tags: N-terminal GST; dsDNA, one strand shown
T9 sequence: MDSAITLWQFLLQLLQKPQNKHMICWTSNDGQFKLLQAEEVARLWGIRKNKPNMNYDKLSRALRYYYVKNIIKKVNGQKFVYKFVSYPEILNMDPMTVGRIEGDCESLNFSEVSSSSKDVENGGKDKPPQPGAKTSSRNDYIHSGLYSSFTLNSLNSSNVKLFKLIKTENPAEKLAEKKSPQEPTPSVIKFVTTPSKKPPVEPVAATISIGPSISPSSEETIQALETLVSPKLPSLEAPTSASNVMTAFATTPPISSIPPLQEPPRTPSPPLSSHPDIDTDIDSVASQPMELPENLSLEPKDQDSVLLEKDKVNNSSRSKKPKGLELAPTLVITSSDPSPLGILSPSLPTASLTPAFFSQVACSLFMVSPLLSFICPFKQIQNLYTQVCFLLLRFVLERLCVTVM
In short: as §1

[16] = biological target: T10, ETV2 (Homo sapiens, UniProt O00321 1-342); conditions: protein: recombinant; tags: N-terminal GST; dsDNA, one strand shown
T10 sequence: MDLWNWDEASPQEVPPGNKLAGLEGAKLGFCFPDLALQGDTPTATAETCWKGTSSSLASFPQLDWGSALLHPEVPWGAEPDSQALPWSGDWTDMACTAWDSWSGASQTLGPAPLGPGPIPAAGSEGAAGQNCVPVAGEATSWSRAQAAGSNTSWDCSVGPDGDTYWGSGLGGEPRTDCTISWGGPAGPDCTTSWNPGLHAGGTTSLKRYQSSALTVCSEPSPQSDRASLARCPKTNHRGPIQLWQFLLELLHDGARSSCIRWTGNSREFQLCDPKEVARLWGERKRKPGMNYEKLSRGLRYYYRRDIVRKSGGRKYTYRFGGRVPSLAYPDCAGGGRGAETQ
In short: as §1

[17] = biological target: T11, ELF3 (Homo sapiens, UniProt P78545 1-371); conditions: protein: recombinant; tags: N-terminal GST; dsDNA, one strand shown
T11 sequence: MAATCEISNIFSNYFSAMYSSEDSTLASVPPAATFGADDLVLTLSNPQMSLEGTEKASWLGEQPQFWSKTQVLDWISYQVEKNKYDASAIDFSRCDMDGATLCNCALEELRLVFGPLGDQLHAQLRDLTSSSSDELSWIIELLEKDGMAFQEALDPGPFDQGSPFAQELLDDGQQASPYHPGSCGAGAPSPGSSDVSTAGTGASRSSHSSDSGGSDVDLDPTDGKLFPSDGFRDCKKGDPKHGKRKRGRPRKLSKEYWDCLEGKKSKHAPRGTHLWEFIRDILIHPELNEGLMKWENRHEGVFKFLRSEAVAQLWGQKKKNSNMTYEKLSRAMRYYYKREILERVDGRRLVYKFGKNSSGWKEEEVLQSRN
In short: as §1

[18] = biological target: CRX (Homo sapiens, UniProt O43186 1-299); conditions: protein: recombinant; tags: N-terminal GST; dsDNA, one strand shown
CRX, sequence (O43186 whole entry): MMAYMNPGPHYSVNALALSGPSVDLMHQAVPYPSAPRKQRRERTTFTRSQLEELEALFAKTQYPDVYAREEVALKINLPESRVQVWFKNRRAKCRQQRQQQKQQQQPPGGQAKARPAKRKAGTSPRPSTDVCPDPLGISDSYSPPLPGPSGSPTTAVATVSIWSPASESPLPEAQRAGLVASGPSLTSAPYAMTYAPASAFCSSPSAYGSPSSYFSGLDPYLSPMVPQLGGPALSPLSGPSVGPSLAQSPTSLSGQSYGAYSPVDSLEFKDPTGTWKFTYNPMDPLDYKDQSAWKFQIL
In short: as §1

[19] = biological target: ETV1 (Homo sapiens, UniProt P50549 1-477); conditions: protein: recombinant; tags: N-terminal GST; dsDNA, one strand shown
ETV1, sequence (P50549 whole entry): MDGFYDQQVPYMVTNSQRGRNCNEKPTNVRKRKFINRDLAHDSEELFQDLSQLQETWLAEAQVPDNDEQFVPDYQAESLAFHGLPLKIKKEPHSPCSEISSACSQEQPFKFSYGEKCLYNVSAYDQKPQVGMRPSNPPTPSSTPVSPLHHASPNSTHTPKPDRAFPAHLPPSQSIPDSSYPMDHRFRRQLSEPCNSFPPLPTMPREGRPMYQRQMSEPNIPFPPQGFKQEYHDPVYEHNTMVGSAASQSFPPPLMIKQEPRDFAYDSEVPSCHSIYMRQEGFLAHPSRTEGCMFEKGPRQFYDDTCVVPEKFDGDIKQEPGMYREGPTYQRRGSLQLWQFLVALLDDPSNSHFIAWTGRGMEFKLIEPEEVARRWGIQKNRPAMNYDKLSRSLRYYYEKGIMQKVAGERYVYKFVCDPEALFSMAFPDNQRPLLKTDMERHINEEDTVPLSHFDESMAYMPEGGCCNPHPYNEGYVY
In short: as §1

TATCTA
binding signal [1]: 1.18 fold enrichment (6-mer frequency, TF over GST control) | binding signal [2]: 1.23 fold enrichment (6-mer frequency, TF over GST control) | binding signal [3]: 1.35 fold enrichment (6-mer frequency, TF over GST control) | binding signal [4]: 1.18 fold enrichment (6-mer frequency, TF over GST control) | binding signal [5]: 1.18 fold enrichment (6-mer frequency, TF over GST control) | binding signal [6]: 1.2 fold enrichment (6-mer frequency, TF over GST control) | binding signal [7]: 1.27 fold enrichment (6-mer frequency, TF over GST control) | binding signal [8]: 1.28 fold enrichment (6-mer frequency, TF over GST control) | binding signal [9]: 1.28 fold enrichment (6-mer frequency, TF over GST control) | binding signal [10]: 1.19 fold enrichment (6-mer frequency, TF over GST control) | binding signal [11]: 1.14 fold enrichment (6-mer frequency, TF over GST control) | binding signal [12]: 1.66 fold enrichment (6-mer frequency, TF over GST control) | binding signal [13]: 1.19 fold enrichment (6-mer frequency, TF over GST control) | binding signal [14]: 1.22 fold enrichment (6-mer frequency, TF over GST control) | binding signal [15]: 1.2 fold enrichment (6-mer frequency, TF over GST control) | binding signal [16]: 1.25 fold enrichment (6-mer frequency, TF over GST control) | binding signal [17]: 1.34 fold enrichment (6-mer frequency, TF over GST control) | binding signal [18]: 1.73 fold enrichment (6-mer frequency, TF over GST control) | binding signal [19]: 1.14 fold enrichment (6-mer frequency, TF over GST control)
